PINK1 modulator – A Quantitative High throughput Screen to Identify Chemical Modulators of PINK1 Expression; PINK1 immunofluorescence, high-content cytometry, 24 h; Potency, µM (doses to about 76.6 µM), inactives show at the top dose activation (PINK1 increase), most hits filed as activators; hit rate 0.2% among 410,000; AID 624263, 2012; active = well fitted activation curve with a large enough effect; inconclusive = small, poorly fitted or top-dose-only effect; cell line not stated here; note: % of control where 0% means no effect; nearly all actives have a fitted effect of over 65% in size
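Stable cell line, 250 cells/well, 12 h attachment; compounds pinned at 5 concentrations, 24 h; CCCP control. Fixed with nuclear dye, primary antibodies 12 h at 10 degrees C, secondary plus cell stain; laser-scanning cytometer read.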
12-LOX inh – Primary qHTS assay for inhibitors of human arachidonate 12S-lipoxygenase (ALOX12): Round 2 | purified 12hLO, xylenol orange hydroperoxide absorbance | Potency, µM (highest dose often 108 µM), inactives show at the highest dose activity change, negative = inhibition, most hits filed as inhibitors | Polyunsaturated fatty acid lipoxygenase ALOX12 (Homo sapiens), P18054 | AID 1671190, 2021 | hit rate 1.1% among 580,000; note: % is set by controls: 0 for no effect and ±100 for the full control effect
Target sequence (P18054 whole entry, looked up): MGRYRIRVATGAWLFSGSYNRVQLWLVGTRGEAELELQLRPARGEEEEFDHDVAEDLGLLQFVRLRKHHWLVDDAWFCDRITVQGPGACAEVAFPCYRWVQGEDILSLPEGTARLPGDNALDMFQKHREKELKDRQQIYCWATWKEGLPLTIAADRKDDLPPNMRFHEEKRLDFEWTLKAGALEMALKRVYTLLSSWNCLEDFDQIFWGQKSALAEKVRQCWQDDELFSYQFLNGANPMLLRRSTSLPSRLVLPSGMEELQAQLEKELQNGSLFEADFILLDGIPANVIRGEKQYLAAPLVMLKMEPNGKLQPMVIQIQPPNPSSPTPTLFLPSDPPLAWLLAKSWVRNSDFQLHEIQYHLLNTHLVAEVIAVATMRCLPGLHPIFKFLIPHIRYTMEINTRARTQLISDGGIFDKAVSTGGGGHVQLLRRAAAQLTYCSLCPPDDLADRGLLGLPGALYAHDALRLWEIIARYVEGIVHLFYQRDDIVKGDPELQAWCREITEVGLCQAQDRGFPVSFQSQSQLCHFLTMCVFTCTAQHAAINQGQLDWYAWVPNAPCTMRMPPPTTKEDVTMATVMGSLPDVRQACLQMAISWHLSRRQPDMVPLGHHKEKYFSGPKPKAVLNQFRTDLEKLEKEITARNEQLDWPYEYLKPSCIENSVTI
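Purified human 12hLO (150 nM final) in 25 mM Hepes, 0.01% Triton X-100, pH 7.0 was preincubated 15 min at room temperature with compound. Then 40 uM arachidonic acid was added, 30 min. Hydroperoxide was read by Fe-XO absorbance ratio 573/405 nm.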
KB-V1 MDR tox – qHTS assay for MDR1-selective chemotherapeutics: Primary screen using the drug-selected MDR subline cells KB-V1; KB-V1 MDR cells viability, CellTiter-Glo, 72 h; Potency, µM (series often up to 46.1 µM), usual class: cytotoxic; hit rate 3.4% among 400,000; AID 1347076, 2019; note: % is set by controls: 0 for no effect and ±100 for the full control effect; nearly all actives have a fitted effect of over 60% in size
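Drug-selected KB-V1 cells, grown in DMEM lacking phenol red with 10% FBS, receive compound titrations; after three days at 37 degrees C, surviving cell ATP is quantified by CellTiter-Glo luminescence and responses normalized and curve-fitted.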
SW480 rerep – A quantitative high throughput screen for small molecules that induce DNA re-replication in SW480 colon adenocarcinoma cells. SW480 DNA re-replication, Hoechst DNA content imaging, 48 h. Potency, µM (top dose mostly 46.1 µM), for inactives: top-dose re-replication activation, hits mostly activators. hit rate 1.8% among 340,000; note: % of control where 0% means no effect; nearly all actives have a fitted effect of over 55% in size
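Per well, 250 cells were exposed to pinned compound for 48 hr. Nuclear DNA was visualised with Hoechst (40 min, 37 C) and total object intensity recorded by fluorescence scanning.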
MCF10A rerep – A quantitative high throughput screen for small molecules that induce DNA re-replication in MCF 10a normal breast cells. hit rate 2.9% among 350,000. Potency, µM (titrated, usually from 46.1 µM), for inactives: at the highest dose activity, positive = re-replication, hits mostly activators. MCF 10A DNA re-replication, Hoechst nuclear intensity, 48 h; note: % of control where 0% means no effect; nearly all actives have a fitted effect of over 50% in size
KB-3-1 tox – qHTS assay for MDR1-selective chemotherapeutics: Primary screen using the parental adenocarcinoma cell KB-3-1; KB-3-1 viability, CellTiter-Glo ATP luminescence, 72 h; Potency, µM (doses to about 46.1 µM), hits mostly cytotoxic; hit rate 1.4% among 400,000; AID 1347075, 2019; note: % is set by controls: 0 for no effect and ±100 for the full control effect; nearly all actives have a fitted effect of over 60% in size
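Luminescent ATP read-out (CellTiter-Glo) measures survival of drug-naive KB-3-1 cells after 72 h compound exposure at 37 °C. Titration series was screened from lowest to highest concentration, with DMSO vehicle plates as background controls.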
An asterisk follows results filed as active; i = inactive; ? = inconclusive; nt = no result shown; [ ] = another dose, or the depositor's remark. Sampled rows, rich in hits. Any-hit rate of the full collection: about 5.8%. Unless noted, calls come from the whole dose curve; as a rule, active = well fitted curve in the direction sought with a large enough effect; inconclusive = small, poorly fitted or top-dose-only effect, or another doubt; inactive = no such curve, though single readings can be large; an effect the other way counts as inactive or inconclusive. Potency is the fitted concentration of half-maximal effect.

SMILES | PINK1 modulator | 12-LOX inh | KB-V1 MDR tox | SW480 rerep | MCF10A rerep | KB-3-1 tox
CCc1c(C(=O)Nc2ccc(OC)cc2OC)csc1C | nt | 41.1% | nt | nt | nt | nt
Cc1[nH][nH]c(=O)c1C(c1c(C)[nH][nH]c1=O)c1cn(C)c2ccccc12 | 0.2% | ? | i | 25.0% | 2.9% | i
N#Cc1nc(-c2ccc(F)cc2)oc1NC1CCCCC1 | nt | 4.1% | nt | nt | nt | nt
Cc1cccc(Oc2cc([N+](=O)[O-])cc3c2C(=O)Nc2ccccc2O3)c1 | 17.1% | ? | 2.59µM* | 3.9% | ? | ?
CCOc1ccc(OCC)c(Nc2cc(C)nc3nc(C)nn23)c1 | 6.4% | ? | i | ? | ? | i
CCC(=O)Nc1sc(Cc2ccccc2)c(C)c1C(N)=O | -0.5% | -23.9% | ? | -3.2% | -12.7% | i
Cc1noc(C)c1C1CCCN1C(=O)c1cc(-c2ccco2)on1 (stereo unspecified) | nt | -9.1% | nt | nt | nt | nt
CCCn1nc(C(=O)NCC(c2cccs2)N(C)C)c2ccccc2c1=O (stereo unspecified) | nt | 28.1% | nt | nt | nt | nt
CCNc1nc(NC(C)(C)C)nc(N2CCCCC2)n1 | 16.3% | -3.8% | i | 14.6µM* | 18.4µM* | ?
O=c1oc2ccccc2c(NC2CCCCC2)c1NS(=O)(=O)c1ccc(F)cc1 | 0.6% | -4.4% | i | ? | ? | i
COC(=O)C1=CN(c2ccc3c(c2)OCO3)C(N)=C(C#N)C1c1ccccc1 (stereo unspecified) | nt | ? | 2.91µM* | nt | nt | 7.31µM*
CCC(C)NC(=O)CSc1nc2ccccc2o1 (stereo unspecified) | nt | 12.1% | nt | nt | nt | nt
CCOCCCNC(=S)NNC(=O)CCn1nc(C)c(Br)c1C | 1.3%[38.3 µM] | 18.8% | 14.6µM* | ? | 0.0% | i
COc1ccc(C)cc1NC(=O)NC(C)c1ccncc1 (stereo unspecified) | 0.9% | -7.3% | i | -14.5% | -1.4% | i
COCOc1ccc(/C=C2/Oc3cc(OCOC)cc(OCOC)c3C2=O)c(OCOC)c1 | 3.6% | nt | i | ? | 6.51µM* | i
CC(C)c1nnc(NC(=O)c2nn(C(C)C)c(=O)c3ccccc23)s1 | nt | -20.8% | nt | nt | nt | nt
Cc1ccc(-n2cc(CNCCCn3cccn3)c(-c3cccc(C)c3)n2)cc1 | -1.9% | -21.9% | ? | 11.0% | ? | ?
Cc1ccc(-c2nnc(CSc3nnc(COc4ccccc4)n3-c3ccc(C)cc3)o2)cc1 | -3.3% | 0.0% | ? | ? | 23.1µM* | i
O=C(N/N=C/c1ccc2c(c1)OCO2)c1cc(-c2ccco2)nc2ccccc12 | 8.4% | -23.8% | ? | 14.6µM* | ? | ?
CC(NS(=O)(=O)c1ccccc1)C(c1cccs1)N1CCN(c2ccccc2)CC1 (stereo unspecified) | -2.4%[38.3 µM] | -11.1% | 6.51µM* | 5.3% | ? | ?
N#Cc1ccc(CSc2ccccc2C(=O)Nc2ccc3c(c2)OCCCO3)cc1 | nt | 14.1µM* | nt | nt | nt | nt
O=C(Nc1ccc2nc3n(c(=O)c2c1)CCCC3)c1cc([N+](=O)[O-])ccc1F | -3.3% | nt | 16.4µM* | 14.6µM* | 14.6µM* | i
O=c1[nH]c2ccccc2nc1NCc1ccccc1 | 4.2% | 13.0% | i | 1.8% | 1.8% | i
Cn1nnnc1Sc1ncnc2scc(-c3cccs3)c12 | -0.1% | nt | ? | ? | 10.3µM* | ?
O=C(O)c1ccccc1-c1ccccc1C(=O)Nc1cccc(-c2nc3ccccc3o2)c1 | -2.9% | 11.2µM* | i | ? | ? | i
CC1=C[C@@H](CNC(=O)C2CCCCC2)[C@H](C(C)C)C[C@H]1CC(=O)N1CCN(c2ccccn2)CC1 | nt | 10.5% | nt | nt | nt | nt
COc1ccc(C2C(C#N)=C(N)Oc3cc(O)ccc32)cc1OC (stereo unspecified) | 5.9% | 22.0% | i | 3.3% | 0.2% | i

High-throughput results: PubChem BioAssay, National Center for Advancing Translational Sciences (NCATS)
